Among the data in PubChem BioAssay AID651710 (Broad Institute, 2012) are inhibition values, retold here.

For orientation: inhibition means the change of the read-out against control, counted positive when it falls.

Several values for one entry are separate records, joined by “and”; a condition that tells them apart may be missing. Identical values can stand only once. In all, about 360,000 compounds went through this assay and about 1,600 (0.44%) were called active.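 How the source made its calls: active means every replicate showing at least 50% inhibition; inconclusive means mean inhibition at least 50% but not in every replicate; inactive means the rest.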 For the sample, actives were picked, then their nearest neighbours and some compounds at random. Some structures have more than one record in an assay (separate samples or runs), and their calls can disagree.

The assay deals with DNA repair protein RAD52 homolog (Homo sapiens) (UniProt P43351). The experiment in a line: RAD52 DNA annealing inhibitors, primary screen, biochemical, FRET, single point, set 2 (AID 651710). The note with it: recombinant RAD52 DNA annealing, FRET fluorescence; at 18.7 µM; stronger effect = higher value.
Sequence of DNA repair protein RAD52 homolog (Homo sapiens) (P43351 whole entry, looked up): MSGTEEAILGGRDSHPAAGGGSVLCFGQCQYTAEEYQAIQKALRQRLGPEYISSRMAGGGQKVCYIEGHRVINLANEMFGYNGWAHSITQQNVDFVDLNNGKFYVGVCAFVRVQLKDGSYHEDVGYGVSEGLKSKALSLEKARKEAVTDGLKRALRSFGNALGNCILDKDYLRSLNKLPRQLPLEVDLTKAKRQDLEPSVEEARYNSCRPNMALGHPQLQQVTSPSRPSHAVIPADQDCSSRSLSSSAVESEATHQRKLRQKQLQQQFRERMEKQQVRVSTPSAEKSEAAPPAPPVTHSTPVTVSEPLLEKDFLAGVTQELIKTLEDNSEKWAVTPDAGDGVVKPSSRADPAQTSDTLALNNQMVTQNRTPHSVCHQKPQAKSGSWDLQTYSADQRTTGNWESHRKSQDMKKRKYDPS
Turning to `COCCNc1nc(Nc2ccccc2Cl)c2sc(-c3ccccc3)cc2n1`, the inhibition is -21.9% (inactive).
In the case of `CCCNC(=O)N(C)C[C@@H]1Oc2ncc(C#CC(C)C)cc2C(=O)N([C@H](C)CO)C[C@H]1C`, the inhibition was -2.25% (inactive).
On to `C[C@H]1CN([C@@H](C)CO)C(=O)CCCn2nncc2CO[C@@H]1CN(C)C(=O)Nc1ccc(N2CCN(C)CC2)cc1`, for which the inhibition was 60.1% (active) and 24.7% (inactive).
The result for `N#C[C@@H]1[C@H](c2ccccc2C2=CCCCC2)[C@@H](CO)N1S(=O)(=O)c1cccc(F)c1` reads -3.37% (inactive); that for `COCCNC(=O)C[C@@H]1C[C@@H]2c3cc(NC(=O)Nc4ccc(C(F)(F)F)cc4)ccc3O[C@@H]2[C@@H](CO)O1`, 1.63% (inactive); that for `O=C(Cc1ccccn1)N[C@@H]1CC[C@H](CCn2cc(-c3ccc(F)cc3)nn2)O[C@@H]1CO`, -0.234% (inactive).
Turning to `CO[C@H]1CN(C)C(=O)c2cc(NC(=O)Nc3ccccc3F)ccc2OC[C@H](C)N(C)C[C@H]1C`, the inhibition was 4.64% (inactive).
The result for `C[C@@H]1CCCCO[C@H](CN(C)C(=O)CCCN(C)C)[C@H](C)CN([C@@H](C)CO)C(=O)c2cc(NS(=O)(=O)c3ccccc3)ccc2O1` reads 13.8% (inactive); that for `COC1=C(N2CCOCC2)C(=O)c2ccccc2C1=O`, 96.8% (active); that for `Cc1noc(C)c1NC(=O)Nc1cccc2c1O[C@@H](CN(C)C(=O)Nc1ccc(C(F)(F)F)cc1)[C@@H](C)CN([C@@H](C)CO)C2=O`, -2.22% (inactive).
In the case of `CN(C)C(=O)c1cccc(-c2cnc3c(NC=O)cc(-c4ccc(F)cc4)cn23)c1`, the inhibition is -55.7% (inactive).
To `O=C(C1CCCC1)N1[C@H](CO)[C@@H](c2ccccc2)C12CN(CCC(F)(F)F)C2` belongs 6.31% (inactive); to `C[C@H]1CCCCO[C@H](CN(C)S(=O)(=O)c2ccc(F)cc2)[C@@H](C)CN([C@@H](C)CO)C(=O)c2cc(NS(=O)(=O)c3cn(C)cn3)ccc2O1`, -9.68% (inactive).
To `COc1ccccc1C#Cc1cnc2c(c1)C(=O)N([C@@H](C)CO)C[C@@H](C)[C@@H](CN(C)C(=O)CN(C)C)O2` belongs 51.1% (active).
The result for `Cc1c(CCOC(=O)c2cc([N+](=O)[O-])ccc2Cl)sc[n+]1CCCCS(=O)(=O)[O-]` reads -6.18% (inactive).
With `CO[C@@H]1CN(C)C(=O)c2cc(NS(=O)(=O)c3cn(C)cn3)ccc2OC[C@@H](C)N(CCC(F)(F)F)C[C@H]1C`, the inhibition was 7.94% (inactive).
The result for `C[C@@H]1CCCCO[C@H](CN(C)C(=O)CCCN(C)C)[C@H](C)CN([C@@H](C)CO)C(=O)c2cc(NS(=O)(=O)c3ccc(Cl)cc3)ccc2O1` reads 52.5% (active).
For the compound `CO[C@@H]1CN(C)C(=O)c2cc(NC(=O)Nc3cc(F)ccc3F)ccc2OC[C@H](C)N(C)C[C@@H]1C`, the inhibition is 22.6% (inactive).
To `COc1cccc(NC(=O)Nc2ccc3c(c2)C(=O)N(C)C[C@H](OC)[C@@H](C)CN[C@@H](C)CO3)c1` belongs 45.9% (inactive).
The result for `C[C@@H]1CN([C@H](C)CO)C(=O)Cc2cc(NC(=O)CCCN(C)C)ccc2O[C@@H]1CN(C)Cc1ccc(Oc2ccccc2)cc1` reads 54.4% (inactive); that for `Cc1cc(C)c2nc3nc(C)cc(C)c3c(N)c2c1`, 91% (active); that for `OC[C@H]1[C@H](c2ccc(-c3cccnc3)cc2)[C@H]2CN(Cc3ccccn3)CCCCN21`, -13.2% (inactive).
To `CCCc1cn(CC[C@H]2CC[C@@H](NC(=O)C3CCOCC3)[C@@H](CO)O2)nn1` belongs -2.7% (inactive); to `Cc1cccc(C)c1OCCN1CCOCC1`, -1.02% (inactive); to `C[C@@H]1CN([C@@H](C)CO)C(=O)Cc2cc(NC(=O)CCCN(C)C)ccc2O[C@@H]1CN(C)Cc1ccc(-c2ccccc2)cc1`, 86.8% (active).
As to `C[C@H](CO)N1C[C@H](C)[C@H](CN(C)S(=O)(=O)c2cn(C)cn2)Oc2c(NC(=O)c3ccc(-c4nccs4)cc3)cccc2C1=O`, the inhibition was 7.43% (inactive).
For the compound `Cc1ccc2c(c1)C1CN(C)CCC1N2S(=O)(=O)c1cccc(F)c1` (stereo unspecified), the inhibition was -19.1% (inactive).
To `COCC(=O)NC[C@@H]1[C@@H](c2ccc(C3=CCCC3)cc2)[C@@H](CO)N1C(C)=O` belongs 2.17% (inactive); to `C[C@@H]1CN([C@H](C)CO)C(=O)c2cc(-c3ccc(C#N)cc3)cnc2O[C@@H]1CN(C)C(=O)Nc1ccccc1`, 4.39% (inactive); to `COc1ccccc1C(=O)N1O[C@]23C=C[C@]14C[C@@H](O)CC[C@]4(C)C2CC[C@]1(C)[C@@H]([C@H](C)/C=C/[C@H](C)C(C)C)CC[C@H]13` (stereo partly specified), -15.6% (inactive).
The result for `COc1ccc(C#Cc2ccc3c(c2)[C@]2(C(=O)N3)[C@H](C(=O)N3CCCCCCC3)[C@H]3C(=O)O[C@H](c4ccccc4)[C@H](c4ccccc4)N3[C@@H]2c2ccc(O)cc2)cc1` reads 0.035% (inactive); that for `Cc1ccc(C(=O)N/C(=C/c2ccc(-c3cccc([N+](=O)[O-])c3)o2)C(=O)NCCCN(C)C)cc1`, 65.9% (active); that for `CO[C@@H]1CN(C)C(=O)c2ccc(NC(C)=O)cc2OC[C@@H](C)N(Cc2ccc(-c3ccccn3)cc2)C[C@H]1C`, 20.8% (inactive).
Consider `Cc1cc(C)n(-c2nnc(N3CCN(c4ccccc4)CC3)nn2)n1`, for which the inhibition is -6.3% (inactive).
The result for `Cc1ccc(COc2ccc(C(=O)NN)cc2)cc1` reads -18.7% (inactive); that for `COc1ccc2c3c([nH]c2c1)[C@H](CO)N(C(=O)c1ccncc1)CC31CCN(C(=O)c2ccncc2)CC1`, 2.16% (inactive).
To `COc1cccc(CNc2nc(NCc3cccs3)nc3ccsc23)c1` belongs 63.7% (active); to `C[C@@H](O)C#Cc1ccc([C@H]2[C@@H](CO)N3CCCCN(CC4CC4)C[C@@H]23)cc1`, -24.5% (inactive); to `CC(=O)N(C)C[C@H]1Oc2ncc(C#CC3(O)CCCC3)cc2C(=O)N([C@@H](C)CO)C[C@@H]1C`, 9.64% (inactive).
To `O=C(C1CCCCC1)N1CC(=O)N2[C@H](CO)[C@@H](c3ccc(-c4ccccc4F)cc3)[C@@H]2C1` belongs -8.61% (inactive); to `CN(C)CCNC(=O)c1ccc(Cl)c2cc3ccccc3nc12`, 94.5% (active); to `CC=Cc1ccc2n(c1=O)C[C@@H]1[C@@H](CO)[C@H](C(=O)N(C)C)[C@H]2N1CCc1ccccc1` (mixture of isomers), -10.1% (inactive).
Take `CCCCCCCCCCOC(=O)Cn1c(COc2ccc(C)cc2)[n+](C)c2ccccc21`: the inhibition was 79.8% (active).
To `CCCC#Cc1cnc2c(c1)C(=O)N([C@H](C)CO)C[C@H](C)[C@@H](CN(C)Cc1ccccc1)O2` belongs -1.46% (inactive); to `CCCn1c2ccccc2c2cnn(CC(=O)NCCCN3CCCCC3CC)c(=O)c21` (stereo unspecified), 6.95% (inactive); to `COc1ccc(N(Cc2ccc(N(C)C)cc2)C(=O)c2ccc(S(C)(=O)=O)cc2)cc1`, 2.51% (inactive).
Take `Cc1cccc(NC(=S)NCc2ccc3[nH]c4c(c3c2)CCCC4)c1`: the inhibition is -21.7% (inactive).
To `O=C(C1CCCC1)N1CCCCN2[C@@H](CO)[C@H](c3ccc(-c4cccc(F)c4)cc3)[C@@H]2C1` belongs 44.8% (inactive); to `O=C(N[C@H]1CC[C@@H](CCNS(=O)(=O)c2ccccc2)O[C@@H]1CO)c1cnccn1`, -13.2% (inactive).
To `N#C[C@@H]1[C@@H](c2ccccc2C2=CCCC2)[C@H](CO)N1C(=O)NC1CCCC1` belongs -0.746% (inactive); to `CN1C(=O)c2cc(NC(=O)C3CCOCC3)ccc2OC[C@@H]2O[C@H](CC(=O)NCc3ccccc3F)CC[C@H]21`, -6.2% (inactive).
To `N#Cc1ccc(-c2ccc([C@@H]3[C@H]4CNC[C@@H]3N4Cc3cc(F)ccc3F)cc2)cc1` belongs 69% (active); to `Cc1occc1C(=O)N/N=C/c1ccc(-c2cccc([N+](=O)[O-])c2)o1`, -14% (inactive); to `CS(=O)(=O)N1CC2(C1)[C@H](c1ccccc1)[C@H](CO)N2Cc1ccc(F)cc1`, -16.8% (inactive).
For `COCC(=O)N1CC(=O)N2[C@H](CO)[C@@H](c3ccc(-c4ccncc4)cc3)[C@H]2C1`, the inhibition is -7.77% (inactive).
The result for `COCC(=O)Nc1ccc2c(c1)OC[C@H](C)NC[C@H](C)[C@H](OC)CN(C)C2=O` reads -2.26% (inactive); that for `CCCc1ccc(OCC(O)CN2CCN(C(=O)OCC)CC2)cc1` (stereo unspecified), -8.19% (inactive).
To `CO[C@H]1CN(C)C(=O)c2ccc(NC(=O)c3cnccn3)cc2OC[C@H](C)N(C)C[C@@H]1C` belongs 2.76% (inactive).
The result for `CC(C)NC(=O)Nc1ccc2c(c1)C(=O)N([C@@H](C)CO)C[C@H](C)[C@@H](CN(C)S(C)(=O)=O)O2` reads -11% (inactive); that for `C=Cn1cc[n+](CC(=O)c2ccc(OC)c(OC)c2)c1`, 98% (active); that for `COCC#Cc1ccc2c(c1)O[C@@H](CN(C)C(=O)Nc1ccccc1F)[C@H](C)CN([C@H](C)CO)S2(=O)=O`, 11.1% (inactive).
On to `C[C@@H]1CN([C@H](C)CO)C(=O)c2cc(NS(=O)(=O)c3cccs3)ccc2O[C@@H](C)CCCCO[C@@H]1CN(C)S(=O)(=O)c1cccs1`, for which the inhibition is -0.96% (inactive).
On to `COc1ccc(NC(=O)C2C3CCC(O3)C2C(=O)O)cc1OC` (stereo unspecified), for which the inhibition was 71.2% (active).
Turning to `CC(=O)Nc1cc(-c2ccc(N3CCN(C)CC3)cc2)cn2c(-c3ccc(F)cc3)cnc12`, the inhibition was 18% (inactive).
The result for `COc1ccc(-n2nnnc2SCC(=O)c2ccc(OC)c(OC)c2)cc1` reads -22.4% (inactive); that for `CN1CCC(CN)(N2CCN(c3ccccc3)CC2)CC1`, 83.9% (active); that for `CCN(CC)CCNC(=O)c1ccc(NC(=O)c2c(F)cccc2Cl)cc1`, -8.76% (inactive).
To `O=C(C[C@H]1C=C[C@@H](NC(=O)C2CC2)[C@H](CO)O1)NCC1CC1` belongs 2.9% (inactive); to `CCCC1=Nc2cc(C(=O)NCCN3CCCC3)ccc2Sc2ccccc21`, 34% (inactive); to `Clc1ccc2nc(-c3ccccc3)nc(C(Cl)Cl)c2c1`, -10.7% (inactive).
To `C[C@H](CO)N1C[C@H](C)[C@H](CN(C)C(=O)Nc2ccc(C(F)(F)F)cc2)Oc2ccc(NS(C)(=O)=O)cc2CC1=O` belongs -1.01% (inactive).
